These sequences were tested against TULP4 (assay: pooled miR-30 sensor sort-seq; sequence = guide strand). Conditions: shRNA.
Also: reference of the scale not given here.

Sequence	sensor-assay potency score (higher = more potent)
TTTGTCTTATTCAACTTCTTTG	-1.04
TTAAAGTCACTCAAAGTCCTAG	0.213
TACAGCTGTCGTCTGGTTGGTC	-0.0173
TTTTATAGATTACTGCACCGAG	0.0761
TAAATTAATATAGTCCATGGAA	-0.711

Each sequence was assayed against TUSC2 in the same assay as above. Conditions: shRNA.

Sequence	sensor-assay potency score (higher = more potent)
TCTTGGTGACGATTGTCTCCTC	-0.566
TGTCTCCTCATAGAACTCGTGA	-0.468
TTGGTGACGATTGTCTCCTCAT	0.0125
TCCTCATCATAGAACATAGAGC	-1.99
TCTCCTCATAGAACTCGTGAGC	-1.05
TCATCATAGAACATAGAGCCGC	-0.771
TTCTTGGTGACGATTGTCTCCT	-0.377
AATCAGATTCTTATGCACTCGC	0.0606
TCATAGAACATAGAGCCGCGGC	-0.488
AAGCTTGCTCAGCTCCTGCTGC	-0.817
ATTCTTATGCACTCGCCTCAGC	-1.06
TAGAACATAGAGCCGCGGCGCG	-1.07

What follows are sequences tested against TUT1 in the same assay as above. Conditions: shRNA.

Sequence	sensor-assay potency score (higher = more potent)
TTTGGACTCGATACACCCCAGG	-0.836
TCGTAGTTCTACCAGGTGCCGG	-1.53
TTCTCGCAGCTCGTAGTTCTAC	-0.83
TCTAGCAGTGGTGAAGCTGGAG	-0.366
TAGGAAGTACTCAGAGAGCTGA	0.227
AAACACACTTCGAAGTCCCTGG	0.0034
TCCTTGTCCATGACAACACTGG	-1.19
TACTGAGGGAGACATCACCGTG	-1.54
TTGGGGTCTCTGCTAGTTCCGA	-1.32
TAGTTCTACCAGGTGCCGGTGC	-0.799
TTGTCCATGACAACACTGGCCA	-0.399
TGACAGAACTTGACCACAGGGC	0.248

Each sequence was assayed against TXLNG in the same assay as above. Conditions: shRNA.

Sequence	sensor-assay potency score (higher = more potent)
TTCGATGAGCTTCTTTAGCTTC	-0.258
TTCTCTGTTATAAAGTCACTGC	-0.298
TTTAGTTGTACTTCCTGCTGTT	0.906
TAACGTCTTATTGTGACGCTGA	0.553
TTCTTCTTCCTCTCGTGCCTGC	-0.0706
TTAAACTATTCAAAACTGCTAA	-0.454
ATTTGCTTCTGAACACTCCTGC	0.776
TTTCTTTGTCATCTTTTCCATT	-0.923
TTCTCATTGAGCTCATTCCTTT	-0.993
TTTTAGTTGTACTTCCTGCTGT	0.554
TTCCTTACGTTTGAACACCTTA	-0.525

Source: the OligoGym collection
